Many of the other results were omitted from the sample, so hits are more common in it than they were.
KDM5B inh: inhibitors of human KDM5B histone demethylase; KDM5B demethylase, FDH-coupled NADH fluorescence (FDH is formaldehyde dehydrogenase); Potency, µM (series often up to 57.7 µM), actives largely listed as inhibitors; 220,000 compounds, 2.6% hits; active means well fitted inhibition curve with a large enough effect; further: 0% is about no effect; nearly all actives have a fitted effect of over 70% in size
Target sequence (Q9UGL1 whole entry, looked up): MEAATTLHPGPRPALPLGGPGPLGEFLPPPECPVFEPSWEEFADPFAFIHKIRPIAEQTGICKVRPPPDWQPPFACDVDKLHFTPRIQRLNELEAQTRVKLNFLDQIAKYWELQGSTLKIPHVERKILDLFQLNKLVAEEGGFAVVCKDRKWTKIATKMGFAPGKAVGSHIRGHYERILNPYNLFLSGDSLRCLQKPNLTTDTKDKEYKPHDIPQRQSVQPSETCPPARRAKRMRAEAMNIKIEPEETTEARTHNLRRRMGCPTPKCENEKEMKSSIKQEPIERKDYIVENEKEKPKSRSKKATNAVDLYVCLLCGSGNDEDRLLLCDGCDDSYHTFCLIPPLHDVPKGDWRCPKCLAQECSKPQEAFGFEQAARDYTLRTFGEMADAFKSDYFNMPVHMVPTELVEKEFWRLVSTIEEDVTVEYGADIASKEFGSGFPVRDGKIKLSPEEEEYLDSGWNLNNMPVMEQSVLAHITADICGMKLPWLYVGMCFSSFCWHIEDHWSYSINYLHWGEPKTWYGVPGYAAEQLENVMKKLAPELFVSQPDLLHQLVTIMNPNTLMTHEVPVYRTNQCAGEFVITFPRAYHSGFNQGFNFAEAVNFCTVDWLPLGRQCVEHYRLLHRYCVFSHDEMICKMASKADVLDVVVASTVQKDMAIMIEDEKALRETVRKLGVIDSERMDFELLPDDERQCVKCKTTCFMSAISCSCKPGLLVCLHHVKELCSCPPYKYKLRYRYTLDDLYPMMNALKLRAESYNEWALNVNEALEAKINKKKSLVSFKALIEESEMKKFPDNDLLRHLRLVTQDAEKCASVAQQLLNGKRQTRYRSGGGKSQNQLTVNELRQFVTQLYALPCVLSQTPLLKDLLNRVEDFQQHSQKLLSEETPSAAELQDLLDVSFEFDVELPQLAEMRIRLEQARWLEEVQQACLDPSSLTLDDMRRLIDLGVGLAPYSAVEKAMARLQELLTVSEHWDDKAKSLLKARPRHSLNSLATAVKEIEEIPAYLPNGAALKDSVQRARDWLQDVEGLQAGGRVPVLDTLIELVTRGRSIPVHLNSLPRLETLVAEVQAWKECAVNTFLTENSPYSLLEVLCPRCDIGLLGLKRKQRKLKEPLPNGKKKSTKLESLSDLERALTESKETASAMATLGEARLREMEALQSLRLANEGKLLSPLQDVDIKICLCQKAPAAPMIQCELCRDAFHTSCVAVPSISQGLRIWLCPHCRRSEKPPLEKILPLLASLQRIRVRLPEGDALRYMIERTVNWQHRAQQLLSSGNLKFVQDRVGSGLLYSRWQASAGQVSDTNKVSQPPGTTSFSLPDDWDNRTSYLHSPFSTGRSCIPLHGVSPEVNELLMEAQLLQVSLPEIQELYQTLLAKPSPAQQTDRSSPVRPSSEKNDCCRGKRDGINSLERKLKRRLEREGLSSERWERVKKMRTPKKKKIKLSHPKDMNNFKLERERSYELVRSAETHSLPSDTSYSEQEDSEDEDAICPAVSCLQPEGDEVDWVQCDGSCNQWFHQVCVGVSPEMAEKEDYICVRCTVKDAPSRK
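Compound dilutions met 200 nM (final) KDM5BΔAP for 10 min at room temperature before substrate addition. The substrate mix held 12.5 µM H3K4me3 with cofactors 25 µM α-ketoglutarate and 50 µM Fe²⁺. NADH signal gain over 30 min defined activity.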
An asterisk follows results filed as active; i = inactive. Potency means the concentration at half of the fitted maximal effect.

SMILES	KDM5B inh
COc1cccc(N2CCN(c3ccc(NC(=O)c4ccc(C)cc4)cc3C(=O)O)CC2)c1	i
Cc1nc2nc(N(Cc3ccc(F)cc3)C(=O)c3ccco3)[nH]n2c(=O)c1C	i
COc1ccc(Nc2ccc3c(n2)CN(Cc2nc4ccccc4s2)C(=O)CO3)cn1	i
COc1cc(/C=C/C(=O)c2c(O)c3ccccc3oc2=O)cc(OC)c1OC	i
Cc1cccc(NC(=O)CN2CCN(C(=O)NCc3ccccc3)CC2)c1C	i
CC1(C2CC2)NC(=O)N(CC(=O)Nc2cnc3ccccc3c2)C1=O (stereo not drawn)	i
COc1cccc(/C=C/C(=O)c2ccc(-c3ccccc3)cc2)c1	i
COc1cccc(Cn2nnc3c(=O)[nH]c(C4CCN(C(=O)c5ccccc5)CC4)nc32)c1	i
COc1ccc(C(=O)N[C@@H]2CN(c3ncccn3)C[C@H]2CN(C)C)cc1OC	28µM*
Cc1cccc(CNC(=O)c2c(C)noc2-c2cccs2)c1	28µM*
COc1ccc(C(=O)N2CCCN(c3cc(-c4ccc(C)c(C)c4)[nH]n3)CC2)cc1OC	i
COc1ccc(-c2ccc3nnc(CNC(=O)c4ccccc4Cl)n3n2)cc1	28µM*
Cc1ccc(NC(=O)CN(c2cc(C(F)(F)F)ccc2Cl)S(C)(=O)=O)cc1C	i
O=C(C1CC1)N1CCC(Cc2nc(-c3ccccc3)n[nH]2)C1 (stereo not drawn)	i
CC(=O)c1ccc(Sc2ccc(F)cc2)c(F)c1	i
Cc1cccc(OC[C@H]2C[C@@H](NC(=O)c3ccc(C#N)cc3)[C@H](O)[C@@H]2O)n1	i
Cc1nn2c(c1-c1ccnn1C(C)C)N(C(=O)C(C)C)CCC2	i
Cc1nc2ccc(C(=O)NC(C(=O)O)c3c(C)n[nH]c3C)cc2[nH]1 (stereo not drawn)	i
COc1cccc(N2C(=O)NC(=NC3CCCCC3)C23CCCN(Cc2ccc(N(C)C)cc2)C3)c1 (stereo not drawn)	i
CCc1ccc(NC(=O)N2CCC(CN3CCc4ccccc4C3)CC2)cc1	i
O=C(CCCCCCCC(=O)Nc1ccc(C(=O)c2ccccc2)cc1)Nc1ccc(C(=O)c2ccccc2)cc1	i
Cc1c(OCC(=O)Nc2ccc(F)c(Cl)c2)c(=O)ccn1C	i
COc1ccc(-c2noc(-c3cccn3CC(=O)Nc3cccc(C)c3)n2)cc1F	i
CC(C)c1ccc(CC(=O)N2CCCc3ncc(C(=O)N4CCCC[C@@H]4Cc4ccccc4)cc32)cc1	i
CC(C)c1nccn1CCCNC(=O)c1ccc(NC2CCC(O)CC2)nc1 (stereo not drawn)	28µM*
SMILES	KDM5B inh
COc1cccc(NC(=O)COc2coc(CN3CCSCC3)cc2=O)c1	i
CCCCn1c(=O)n(CC(=O)Nc2ccc3c(c2)CCC3)c(=O)c2c1ncn2Cc1ccco1	i
CC(=O)N1CCCC2(C1)CN(C)c1ccc(C(=O)NCCc3ccccc3)cc12 (stereo not drawn)	35µM*
O=C(NCc1nc(-c2ccccc2)no1)c1cc2cc(Br)ccc2o1	i
CC1CCN(C(=O)C2CCN(C(=O)Cc3c[nH]c4ccccc34)CC2)CC1	i
CC(NC(=O)CSc1cc(F)ccc1F)c1nc2ccccc2[nH]1 (stereo not drawn)	i
Cc1ccc(C(CC(=O)O)NC(=O)c2nn(C)c(=O)c3ccccc23)cc1 (stereo not drawn)	i
N#CC1CCN(C(=O)c2nc(-c3cccc(C(F)(F)F)c3)c3cnccn23)CC1	25µM*
O=C(C1CCN(C(=O)N2CC3CC(C2)[C@H]2CCCC(=O)N2C3)CC1)N1CCN(c2ccccn2)CC1 (stereo partly drawn)	25µM*
CN(C)Cc1nnc(C2CC(NC(=O)c3cn(-c4ccccc4)nn3)C2)n1C (stereo not drawn)	i
N#CC(C(=O)NCc1ccccc1)c1nc2ccccc2nc1N1CCN(c2ccc(F)cc2)CC1 (stereo not drawn)	i
Cc1ccc(CNC(=O)CSc2ncc3c(n2)-c2ccc(Cl)cc2N(C)S3(=O)=O)cc1	i
COC(=O)CNC(=O)c1nc(-c2ccc(Cl)cc2Cl)c2ccccn12	89µM*
Cc1c(C)n(-c2cccc(F)c2)c2ncnc(Cl)c12	i
CCn1c(CO)nnc1C1CC(NC(=O)CN2CCOCC2)C1 (stereo not drawn)	i
Cn1c(=O)c2c(nc(CN3CCN(c4ccc(F)cc4)CC3)n2Cc2ccccc2)n(C)c1=O	i
COc1ccc(OC)c(CN2CCNc3cnc(OCc4cccnc4)cc3C2)c1	40µM*
CCN(C(=O)C1Cc2ccccc2C(=O)O1)c1c(N)n(Cc2ccccc2)c(=O)[nH]c1=O (stereo not drawn)	i
Cc1nnc(SCc2c(C(=O)NCC(C)C)oc3ccccc23)s1	i
Cc1cc(-n2c(=O)c3sccc3n(CC(=O)NC3CCc4ccccc43)c2=O)ccc1F (stereo not drawn)	i
O=C(CSCc1ccncc1)N(Cc1ccsc1)C1CC1	i
CCN(c1ccc2c(c1)OCO2)C1CN(C(=O)OC(C)(C)C)C1	89µM*
O=C1NC2(CCN(Cc3ccc(C(F)(F)F)cc3)CC2)COc2ccccc21	i
Cc1ccc(C)c(C(=O)NCc2nnc3ccc(-c4ccc(C)c(C)c4)nn23)c1	14µM*
Cc1cccc(-c2ccc3c(c2)C(=O)N2CC[C@H](NC(=O)c4cccs4)[C@H]2C(=O)N3)c1C	i
SMILES	KDM5B inh
CCC(C)NC(=O)CCc1c(C)nc2c(c(C)nn2-c2ccc(C)cc2)c1C (stereo not drawn)	i
CC(NC(=O)c1noc(-c2ccc3c(c2)OCO3)n1)c1ccccc1 (stereo not drawn)	i
Cc1ccc(CCNC(=O)c2cc(-c3ccncc3)nc3ccccc23)cc1	i
Cc1ccc(CSc2ncc(CO)n2CC(=O)NC2CCCC2)cc1	i
COc1ccc(N2CCN(C(=O)CCC[C@@H]3[C@H]4CCCN5CCC[C@@H](CN3C(C)=O)[C@@H]45)CC2)cc1	i
COc1ccccc1CCNC(=O)CCSc1nc(Cl)nc2nc[nH]c12	i
O=C(/C=C/c1ccccc1F)N1CCN(c2ccccn2)CC1	i
CCc1noc(-c2ccn3c(CNC(=O)c4ccccc4Cl)nnc3c2)n1	i
COc1cccc(NC(=O)Cc2ccc(NC(=O)N3CCCCc4ccccc43)cc2)c1	i
Cc1cc(=O)[nH]c(NCCNc2nccc(-c3cccnc3)n2)n1	32µM*
Cc1ccc2[nH]cc(CCNC(=O)Cc3ccc(F)cc3)c2c1	i
CN(C)C(=O)c1c(NC(=O)c2ccccc2)sc2c1CCC(C(C)(C)C)C2 (stereo not drawn)	i
COc1cc(/C=C2\N=C(SC)SC2=O)cc(OC)c1OC	i
CN=C(NC)NCc1cccc(Br)c1	i
O=C(c1ccc(-c2ncc3cnc(-c4ccccc4)cn23)cc1)N1CCc2cccnc21	32µM*
COc1ccccc1CN1CCc2nc(C(=O)Nc3cccc(C(F)(F)F)c3)oc2CC1	35µM*
O=C(NCc1ccc2c(c1)OCO2)C1NCCc2[nH]cnc21 (stereo not drawn)	i
O=C(COC(=O)c1ccc2ccccc2n1)c1ccc2ccccc2c1	i
COc1ccccc1C(=O)N(Cc1ccc(C(C)C)cc1)C1CCS(=O)(=O)C1 (stereo not drawn)	i
N#Cc1nc(COc2ccc3c(c2)OCO3)oc1NC1CC1	i
CC(=O)Nc1ccc(SC2CCCC2)cc1	i
O=C(NCc1ccc(F)cc1)c1cc(-c2ccncc2)nc2ccccc12	i

Bioassay records from PubChem.
